# Sampled rows, rich in hits. Any-hit rate of the full collection: about 2.4%.
# NOD2 RIPK2 PPI: blocks binding of human NOD2 to RIPK2; O43353; CHO BLA complementation NOD2-RIPK2, CCF4 ratio; inhibition, % at 4.98 µM; 0.38% of 360,000 active; in the data active = inhibition above about 21%;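 note: 0% = vehicle only and 100% = reference blocker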
# TLR9-MyD88 inh: blocks human TLR9 binding to MyD88. Q9NR96+Q99836. CHO BLA complementation TLR9-MyD88, CCF4 FRET ratio. inhibition, % at 4.98 µM. 0.21% of 340,000 active. AID 504734;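 active = inhibition above the mean over all tested compounds plus 3 SD, cut at about 21% in these data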;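 note: 0% = DMSO only wells and 100% = clavulanate BLA inhibitor control wells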
# HSF1 inhib: HSF1 inhibition | 0.77% of 300,000 active | NIH3T3-HGL HSE-luciferase, MG132-induced, luminescence 8 h; hits give low values | activity change, negative = inhibition, % at 7.5 µM (by protocol);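 active = more than half of replicate wells show activity change below -50%, luminescence cut by over half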;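 note: luciferase reports HSF-1 transcriptional activity via heat shock element; 0% = median of DMSO wells and -100% = zero luminescence signal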
# HSF1 activator: increases HSF-1 driven luciferase reporter signal; NIH3T3-HGL HSF-1 luciferase reporter, MG132, 8 h; 100% = twice DMSO control signal; activation, % at 9 µM; 1.7% of 300,000 active; AID 504408;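 active = mean replicate activation of at least 50% with a set share of replicates each reaching 50%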;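 note: 0% = median of the neutral control wells and 100% = twice that signal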
# TLR4 MyD88 comp: inhibitors of human TLR4-MyD88 binding. O00206+Q99836. HeLa CL3-4 TLR4/MyD88 BLA complementation, FRET ratio. inhibition, % at 8.4 µM. 0.18% of 200,000 active; in the data active = inhibition above about 25%;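 note: 0% = vehicle and 100% = reference inhibitor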
# An asterisk follows results filed as active; · = no result shown.
SMILES,NOD2 RIPK2 PPI,TLR9-MyD88 inh,HSF1 inhib,HSF1 activator,TLR4 MyD88 comp
CC(C)(C)c1nnc2sc(SCC(=O)N3CCCCC3)nn2c1=O,-18,8,·,·,·
O=C(c1ccccc1)c1cc2ccccc2o1,-4,-10,31,54*,-2
O=C(CN1C(=O)c2ccccc2S1(=O)=O)c1ccccc1F,5,-5,-52*,-61,·
Clc1ccc2oc(-c3ccccc3)cc(=NCCCN3CCOCC3)c2c1,-10,-1,·,·,-4
Cc1cccc2cc(CN(Cc3ccccc3)C(=S)NCCCN(C)C)c(=O)[nH]c12,6,-5,-74*,-78,-10
COc1cccc(C(=O)CC(=O)C(=O)Nc2cc(OC)c(OC)c(OC)c2)c1,·,·,-58*,-62,·
Cn1nccc1C(=O)NC1CCCc2c1cnn2-c1ccc(C(C)(C)C)cc1 (stereo not drawn),-3,-13,5,22,·
COC[C@@H]1CCCN1[C@H]1CS(=O)(=O)N[C@@H]1COCc1ccccc1,7,·,·,·,·
O=C(Nc1ccc2oc(-c3ccncc3)nc2c1)c1ccc([N+](=O)[O-])o1,9,8,101,84*,·
COC(=O)c1cccc(Nc2c3c(nc4ccccc24)CCC3)c1,-7,-1,2,24,·
Cc1cccc(/C=N/Nc2ccc3ccccc3n2)c1,10,7,2,0,-4
N/C(=N\OC(=O)COc1ccc(Br)cc1Cl)c1cccnc1,-12,2,31,60*,-8
CC(C)(C)NC(=O)CSc1ncnc2c1nnn2Cc1ccccc1Cl,11,2,86,112*,-6
CC(=O)c1ccc(NC(=O)c2ccc(CNc3c(N4CCOCC4)c(=O)c3=O)cc2)cc1,1,-1,0,8,·
COc1ccc(C2C3=C(CCCC3=O)N(CC(=O)O)C3=C2C(=O)CCC3)cc1Br,0,-23,·,·,·
O=C(Nc1cccc(S(=O)(=O)N2CCCC2)c1)[C@@H]1O[C@H](CO)[C@@H](O)[C@H]1O,-8,·,·,·,·
O=[N+]([O-])c1ccc(Sc2cccc3cccnc23)c([N+](=O)[O-])c1,19,3,-1,33,6
O=C1[C@H](Cc2ccccc2)NCC=CC[C@H](c2ccc(Cl)cc2)N1Cc1ccccc1,15,1,·,·,·
Cc1ccc(C(=O)C=CNNC(=O)c2ccccc2)cc1,18,-7,11,26,·
COc1ccccc1S(=O)(=O)N(C)C[C@H]1OCc2cnnn2CCCC(=O)N([C@H](C)CO)C[C@@H]1C,-5,3,·,·,·
O=C(O)C1=CC[C@@H](c2ccc(Cl)cc2)N(S(=O)(=O)c2ccc(Cl)cc2)[C@H]1c1ccc(Br)cc1,-11,-9,·,·,·
CC(=O)Nc1ccc(S(=O)(=O)NCc2ccc(C(=O)NCc3ccc(Cl)cc3)cc2)cc1,-4,-5,-1,-6,13
CN=c1scc(-c2ccccc2F)n1/N=C(\C)c1cccnc1,-11,1,26,78*,2
Cc1cccc(NC(=O)C(C)Sc2ncnc3sccc23)c1 (stereo not drawn),3,3,·,·,·
COc1ccc(C2=NN3C(C2)c2ccccc2OC32C(=O)N(C)c3ccccc32)cc1 (stereo not drawn),0,4,57,92*,-2
SMILES,NOD2 RIPK2 PPI,TLR9-MyD88 inh,HSF1 inhib,HSF1 activator,TLR4 MyD88 comp
CCOC(=O)C1=CNS(=O)(=O)NC1c1ccc2ccccc2c1 (stereo not drawn),-15,-9,·,·,·
O=C(O)C(Cc1ccc(OS(=O)(=O)Cc2ccccc2)cc1)NS(=O)(=O)Cc1ccccc1 (stereo not drawn),-5,6,·,·,·
CCc1ccc(/C=N/NC(=O)c2c[nH]c3ccccc23)s1,-4,-5,25,58*,2
Cc1ccc(NC(=O)N2CCCC2C(=O)Nc2c(C)cc(C)cc2C)cc1 (stereo not drawn),2,3,20,57*,·
C=CCC(Nc1ccccc1)c1ccc(OC)c(OC)c1 (stereo not drawn),·,·,-63*,-71,·
Cc1ccc(O)c(NC(=O)CCC2CCCCC2)c1,15,-2,78,151*,2
COc1ccc(C(=O)NNC(=O)Cc2nc3nc(C)cc(C)n3n2)cc1,-6,-4,-5,5,·
CC(=O)N1c2ccc(S(=O)(=O)N(C)CC(=O)Nc3ccccc3C)cc2CC1C (stereo not drawn),-11,-6,-61*,-70,·
CCC(=O)N1CCC1(C)C(=O)Nc1ccc2nc(C)ccc2c1 (stereo not drawn),-15,·,·,·,·
COc1ccc([C@H]2C[C@@H](O)[C@H](n3cc(COC(=O)c4ccccc4)nn3)CN2C(=O)C2CCCCC2)cc1,-11,-2,·,·,·
COc1ccc(C(=O)NCCc2c[nH]c3ccccc23)cc1,4,6,17,38,·
Cc1cccn2c(=O)nc(SCC(=O)N3N=C(c4cccs4)CC3c3ccc(F)cc3)nc12 (stereo not drawn),6,-3,50,95*,·
Cc1cc(C(=O)CCC(=O)N2CCN(c3ccccc3)CC2)c(C)s1,1,1,0,4,·
Cc1cccc(-c2nc(=S)c3c(n2Cc2ccco2)CCCC3)c1,-4,-1,-2,11,8
O=C(Nc1ccc2c(c1)OCCO2)NC1(C(F)(F)F)Oc2ccccc2O1,-20,9,-67*,-72,-15
CCc1ccc(/C=C/C(=O)c2ccc(N3CCOCC3)cc2)cc1,-8,9,24,55*,6
CC1(C(=O)NS(=O)(=O)c2cccc(F)c2)CCN1C(=O)C1(c2ccc(Cl)cc2)CCC1 (stereo not drawn),-7,·,·,·,·
Cc1ccc(/C=C/C(=O)c2ccccc(=O)c2O)cc1C,-1,-1,43,76*,8
COc1cc(CN2CCN(c3cccc(C)c3C)CC2)cc(OC)c1O,-6,-6,-65*,-74,12
O=C(NC(=S)Nc1ccc(N2CCCCC2)c(Cl)c1)c1ccc2c(c1)OCCO2,-7,-4,-60*,-64,1
Cc1ccc(C(=O)O/N=C(\N)c2ccccn2)c(C)c1,4,3,-89*,-90,·
COc1cc(OC)cc(-c2nnc(Nc3nc4c(F)cccc4s3)o2)c1,1,-1,-11,-20,-4
C[C@@]12C(=O)N(c3cccc(F)c3)C(=O)N1[C@@H]1c3ccccc3OC[C@@H]1[C@H]2c1ccccc1,-5,7,·,·,·
CCCCN(CC)C(=S)Nc1ccc2nc(N3CCN(C)CC3)cc(C)c2c1,-4,9,-56*,-55,-5
COc1cccc(OCC(O)CNC(=O)c2oc3ccc(C)cc3c2C)c1 (stereo not drawn),-6,-5,-5,8,·
CCC(=O)c1ccc(OCC(=O)Nc2ccccc2C(=O)N2CCCCC2)cc1,-9,-3,-1,-5,·
CC(C)N(Cc1cc2ccccc2[nH]c1=O)C(=O)c1cccc([N+](=O)[O-])c1,5,-2,-1,0,·
O=C(Nc1ccc2ccccc2n1)c1ccc(Cl)cc1,5,7,31,60*,·
